# According to PubChem BioAssay AID1159580 (chemical genetic matrix, 2015):
# Out of some 5,500 compounds screened, about 2,000 (36%) were called active. Roughly 18% stayed inconclusive and do not appear here. Some of the results follow. Values without a mark were called inactive. Rule as the data show it: active = normalized growth mostly below about 0.91 (no sharp cut-off); inconclusive = no clear call, values can overlap the other calls; inactive = mostly above about 0.92.
# Assay: chemical genetic growth profiling, strain panel (AID 1159580);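 also: tested at 20 µM; growth read once vehicle control cultures reached saturation at 30 °C; 1 = growth at the plate median or of vehicle wells; lower values mean less growth of the strain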
# Details: growth OD
smiles,measurement,setting,value
COP(=S)(OC)Oc1ccc([N+](=O)[O-])cc1,normalized growth,"S. cerevisiae deletion strains, locus YJR075W, strain HOC1, active compounds read low",0.993
same,normalized growth,"S. cerevisiae deletion strains, locus YKL009W, strain mrt4, active compounds read low",0.962
same,normalized growth,"S. cerevisiae deletion strains, locus YKL068W, active compounds read low",0.987
same,normalized growth,"S. cerevisiae deletion strains, locus YKL085W, strain MDH1 (second series), active compounds read low",0.978
same,normalized growth,"S. cerevisiae deletion strains, locus YKL085W, strain MDH1, active compounds read low",0.978
same,normalized growth,"S. cerevisiae deletion strains, locus YKL160W, strain elf1, active compounds read low",0.993
same,normalized growth,"S. cerevisiae deletion strains, locus YKL190W, strain CNB1, active compounds read low",0.975
same,normalized growth,"S. cerevisiae deletion strains, locus YKR001C, strain vps1, active compounds read low",0.982
same,normalized growth,"S. cerevisiae deletion strains, locus YKR026C, strain gcn3, active compounds read low",0.995
same,normalized growth,"S. cerevisiae deletion strains, locus YKR091W, strain srl3, active compounds read low",0.992
same,normalized growth,"S. cerevisiae deletion strains, locus YLL001W, strain dnm1, active compounds read low",0.995
same,normalized growth,"S. cerevisiae deletion strains, locus YLL026W, active compounds read low",0.993
same,normalized growth,"S. cerevisiae deletion strains, locus YLL041C, strain sdh2, active compounds read low",1
same,normalized growth,"S. cerevisiae deletion strains, locus YLR027C, strain aat2, active compounds read low",0.998
same,normalized growth,"S. cerevisiae deletion strains, locus YLR039C, strain RIC1, active compounds read low",0.877
same,normalized growth,"S. cerevisiae deletion strains, locus YLR058C, strain SHM2, active compounds read low",0.975
same,normalized growth,"S. cerevisiae deletion strains, locus YLR102C, strain apc9, active compounds read low",0.974
same,normalized growth,"S. cerevisiae deletion strains, locus YLR113W, strain HOG1, active compounds read low",0.916
same,normalized growth,"S. cerevisiae deletion strains, locus YLR221C, strain rsa3, active compounds read low",0.974
same,normalized growth,"S. cerevisiae deletion strains, locus YLR258W, strain gsy2, active compounds read low",0.99
same,normalized growth,"S. cerevisiae deletion strains, locus YLR262C, strain YPT6 (second series), active compounds read low",0.927
same,normalized growth,"S. cerevisiae deletion strains, locus YLR262C, strain YPT6, active compounds read low",0.915
same,normalized growth,"S. cerevisiae deletion strains, locus YLR268W, strain sec22, active compounds read low",0.993
same,normalized growth,"S. cerevisiae deletion strains, locus YLR320W, strain mms22, active compounds read low",0.944
same,normalized growth,"S. cerevisiae deletion strains, locus YLR330W, strain CHS5, active compounds read low",0.989
same,normalized growth,"S. cerevisiae deletion strains, locus YLR342W, strain FKS1 (second series), active compounds read low",0.998
same,normalized growth,"S. cerevisiae deletion strains, locus YLR342W, strain FKS1, active compounds read low",0.981
same,normalized growth,"S. cerevisiae deletion strains, locus YLR357W, strain rsc2, active compounds read low",1
same,normalized growth,"S. cerevisiae deletion strains, locus YLR370C, strain arc18, active compounds read low",0.991
same,normalized growth,"S. cerevisiae deletion strains, locus YLR371W, strain rom2, active compounds read low",0.975
same,normalized growth,"S. cerevisiae deletion strains, locus YLR384C, strain iki3, active compounds read low",0.971
same,normalized growth,"S. cerevisiae deletion strains, locus YLR418C, strain cdc73, active compounds read low",0.991
same,normalized growth,"S. cerevisiae deletion strains, locus YML016C, strain PPZ1, active compounds read low",0.951
same,normalized growth,"S. cerevisiae deletion strains, locus YML032C, strain rad52, active compounds read low",0.981
same,normalized growth,"S. cerevisiae deletion strains, locus YML120C, strain ndi1, active compounds read low",1
same,normalized growth,"S. cerevisiae deletion strains, locus YML124C, strain tub3, active compounds read low",0.99
same,normalized growth,"S. cerevisiae deletion strains, locus YMR058W, strain fet3, active compounds read low",1
same,normalized growth,"S. cerevisiae deletion strains, locus YMR078C, strain ctf18, active compounds read low",0.974
same,normalized growth,"S. cerevisiae deletion strains, locus YMR125W, strain sto1, active compounds read low",0.995
same,normalized growth,"S. cerevisiae deletion strains, locus YMR129W, active compounds read low",0.991
same,normalized growth,"S. cerevisiae deletion strains, locus YMR205C, strain PFK2, active compounds read low",0.97
same,normalized growth,"S. cerevisiae deletion strains, locus YMR223W, strain ubp8, active compounds read low",0.99
same,normalized growth,"S. cerevisiae deletion strains, locus YMR231W, strain pep5, active compounds read low",0.978
same,normalized growth,"S. cerevisiae deletion strains, locus YMR263W, strain SAP30, active compounds read low",0.985
same,normalized growth,"S. cerevisiae deletion strains, locus YMR307W, strain GAS1, active compounds read low",1.03
same,normalized growth,"S. cerevisiae deletion strains, locus YNL067W, strain RPL9B, active compounds read low",0.984
same,normalized growth,"S. cerevisiae deletion strains, locus YNL071W, strain lat1, active compounds read low",0.934
same,normalized growth,"S. cerevisiae deletion strains, locus YNL128W, strain TEP1, active compounds read low",0.96
same,normalized growth,"S. cerevisiae deletion strains, locus YNL153C, strain GIM3, active compounds read low",0.998
same,normalized growth,"S. cerevisiae deletion strains, locus YNL183C, strain NPR1, active compounds read low",0.954
same,normalized growth,"S. cerevisiae deletion strains, locus YNL209W, strain ssb2, active compounds read low",0.993
same,normalized growth,"S. cerevisiae deletion strains, locus YNL233W, strain BNI4, active compounds read low",0.977
same,normalized growth,"S. cerevisiae deletion strains, locus YNL248C, strain rpa49, active compounds read low",0.983
same,normalized growth,"S. cerevisiae deletion strains, locus YNL250W, strain rad50, active compounds read low",0.981
same,normalized growth,"S. cerevisiae deletion strains, locus YNL271C, strain bni1, active compounds read low",0.98
same,normalized growth,"S. cerevisiae deletion strains, locus YNL298W, strain CLA4, active compounds read low",0.977
same,normalized growth,"S. cerevisiae deletion strains, locus YNL307C, strain MCK1, active compounds read low",0.984
same,normalized growth,"S. cerevisiae deletion strains, locus YNL322C, strain KRE1 (second series), active compounds read low",0.99
same,normalized growth,"S. cerevisiae deletion strains, locus YNL322C, strain KRE1, active compounds read low",0.986
same,normalized growth,"S. cerevisiae deletion strains, locus YNR049C, strain mso1, active compounds read low",1.01
same,normalized growth,"S. cerevisiae deletion strains, locus YNR052C, strain pop2, active compounds read low",0.984
same,normalized growth,"S. cerevisiae deletion strains, locus YOL006C, strain TOP1, active compounds read low",0.885
same,normalized growth,"S. cerevisiae deletion strains, locus YOL012C, strain htz1",1.15
same,normalized growth,"S. cerevisiae deletion strains, locus YOL147C, strain pex11, active compounds read low",0.994
same,normalized growth,"S. cerevisiae deletion strains, locus YOR001W, strain rrp6, active compounds read low",1
same,normalized growth,"S. cerevisiae deletion strains, locus YOR061W, strain CKA2, active compounds read low",0.964
same,normalized growth,"S. cerevisiae deletion strains, locus YOR069W, strain VPS5, active compounds read low",0.994
same,normalized growth,"S. cerevisiae deletion strains, locus YOR070C, strain gyp1, active compounds read low",1
same,normalized growth,"S. cerevisiae deletion strains, locus YOR080W, strain dia2, active compounds read low",0.984
same,normalized growth,"S. cerevisiae deletion strains, locus YOR083W, strain WHI5, active compounds read low",0.987
same,normalized growth,"S. cerevisiae deletion strains, locus YOR106W, strain vam3, active compounds read low",0.947
same,normalized growth,"S. cerevisiae deletion strains, locus YOR136W, strain idh2, active compounds read low",0.997
same,normalized growth,"S. cerevisiae deletion strains, locus YOR144C, strain elg1, active compounds read low",0.987
same,normalized growth,"S. cerevisiae deletion strains, locus YOR184W, strain ser1, active compounds read low",0.984
same,normalized growth,"S. cerevisiae deletion strains, locus YOR231W, strain MKK1, active compounds read low",1
same,normalized growth,"S. cerevisiae deletion strains, locus YOR265W, strain rbl2, active compounds read low",1.01
same,normalized growth,"S. cerevisiae deletion strains, locus YOR270C, strain vph1, active compounds read low",0.658 (active)
same,normalized growth,"S. cerevisiae deletion strains, locus YOR290C, strain snf2, active compounds read low",0.997
same,normalized growth,"S. cerevisiae deletion strains, locus YOR316C, strain cot1, active compounds read low",0.967
same,normalized growth,"S. cerevisiae deletion strains, locus YPL051W, strain arl3, active compounds read low",1.01
same,normalized growth,"S. cerevisiae deletion strains, locus YPL055C, strain LGE1, active compounds read low",0.964
same,normalized growth,"S. cerevisiae deletion strains, locus YPL078C, strain atp4, active compounds read low",0.999
same,normalized growth,"S. cerevisiae deletion strains, locus YPL106C, strain sse1, active compounds read low",0.984
same,normalized growth,"S. cerevisiae deletion strains, locus YPL240C, strain hsp82, active compounds read low",0.999
same,normalized growth,"S. cerevisiae deletion strains, locus YPL241C, strain CIN2, active compounds read low",0.985
same,normalized growth,"S. cerevisiae deletion strains, locus YPL256C, strain CLN2, active compounds read low",1.01
same,normalized growth,"S. cerevisiae deletion strains, locus YPR119W, strain clb2, active compounds read low",0.983
same,normalized growth,"S. cerevisiae deletion strains, locus YPR141C, strain kar3, active compounds read low",0.951
same,normalized growth,"S. cerevisiae deletion strains, locus YPR163C, strain tif3, active compounds read low",0.99
same,normalized growth,"S. cerevisiae deletion strains, locus YPR167C, strain met16, active compounds read low",0.984
same,normalized growth,"S. cerevisiae deletion strains, strain wtn01, active compounds read low",0.977
same,normalized growth,"S. cerevisiae strains, strain wild type, active compounds read low",0.985
